# Source: PubChem (several laboratories)
# Sampled rows, rich in hits. Any-hit rate of the full collection: about 4.6%.
# HIF-2a inh: inhibitors of HIF-2a. 786-0 RCC cells HIF-2a reporter, luciferase luminescence, overnight. inhibition, % at 18.8 µM. 0.72% of 360,000 active;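 active = inhibition of the luminescence signal of 40% or more relative to plate controls, in a single-dose primary screen at 18.75 µM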
# ABHD5-PLIN5 inh: inhibitors of human ABHD5-perilipin-5 interaction; Q00G26+Q8WTS1; AID 602281; Split G. princeps luciferase complementation, luminescence, 4 h; 0.78% of 360,000 active; inhibition, % at 4 µM;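 active = inhibition above the mean inhibition across every tested compound plus 3 SD, cut at about 22% in these data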
# Peg3 prom inh: Peg3 promoter activity inhibition. HeLa PEG-Prom luciferase reporter, luminescence, overnight. inhibition, % at 20 µM. 1.7% of 360,000 active;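 active = inhibition of at least 50% at 20 µM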
# CF NFkB block: cystic fibrosis NF-kB activation inhibition | KKLEB NF-kB-GFP reporter, PAF-induced, GFP fluorescence overnight | inhibition, % at 5 µM | 0.86% of 360,000 active | AID 588850;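 active = at least 50% inhibition at 5 µM, scaled per plate between neutral and stimulator controls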;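 also: PAF is a Pseudomonas aeruginosa culture filtrate used as stimulus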
# KKLEB tox: CF airway cell cytotoxicity counter-screen. KKLEB CF airway cells viability, ATPlite luminescence, overnight; hits give low values; cells stimulated with P. aeruginosa culture filtrate. activity change (cytotoxicity), % at 5 µM. 0.36% of 360,000 active;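 active = corrected activity change at or below -50% at 5 µM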
# Mdm2 MdmX PPI: disrupts the human Mdm2-MdmX interaction. O15151+Q00987. SaOS-2 split-luciferase Mdm2/MdmX complementation, luminescence. inhibition, % at 8 µM. 3% of 330,000 active. AID 485346;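 active = inhibition of at least 50% at 8 µM in the primary screen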
# Target sequence (O15151 whole entry, looked up): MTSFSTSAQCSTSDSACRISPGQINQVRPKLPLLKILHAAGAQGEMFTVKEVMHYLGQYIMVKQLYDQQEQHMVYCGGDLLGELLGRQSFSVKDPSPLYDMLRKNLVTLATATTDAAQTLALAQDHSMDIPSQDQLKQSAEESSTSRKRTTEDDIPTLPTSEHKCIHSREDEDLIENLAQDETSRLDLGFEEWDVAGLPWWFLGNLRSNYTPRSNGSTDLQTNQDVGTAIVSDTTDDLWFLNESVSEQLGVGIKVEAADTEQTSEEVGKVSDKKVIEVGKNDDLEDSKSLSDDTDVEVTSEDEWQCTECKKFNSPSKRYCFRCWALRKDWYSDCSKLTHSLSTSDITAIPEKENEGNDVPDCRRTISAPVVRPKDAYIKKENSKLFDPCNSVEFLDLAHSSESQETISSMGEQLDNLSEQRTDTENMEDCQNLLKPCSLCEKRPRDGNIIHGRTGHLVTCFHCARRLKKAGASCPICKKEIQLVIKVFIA
# Target sequence (Q00987 whole entry, looked up): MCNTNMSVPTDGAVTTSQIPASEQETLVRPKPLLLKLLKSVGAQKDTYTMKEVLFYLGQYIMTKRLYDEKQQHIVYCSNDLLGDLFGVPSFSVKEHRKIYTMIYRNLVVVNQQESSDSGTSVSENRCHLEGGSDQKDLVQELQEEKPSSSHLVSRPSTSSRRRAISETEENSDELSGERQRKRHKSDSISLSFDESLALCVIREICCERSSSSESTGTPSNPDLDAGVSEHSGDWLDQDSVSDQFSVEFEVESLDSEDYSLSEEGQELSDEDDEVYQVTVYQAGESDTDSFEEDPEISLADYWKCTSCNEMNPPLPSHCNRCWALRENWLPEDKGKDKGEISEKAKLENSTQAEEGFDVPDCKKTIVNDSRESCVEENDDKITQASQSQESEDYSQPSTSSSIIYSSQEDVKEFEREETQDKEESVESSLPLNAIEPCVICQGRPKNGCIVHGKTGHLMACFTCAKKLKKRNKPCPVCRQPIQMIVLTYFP
# Mdm2 MdmX conf: confirmation of human Mdm2/MdmX interaction inhibitors | shares compounds with Mdm2 MdmX PPI | Mdm2-MdmX binding, luminescent assay | inhibition, % at 8 µM | 55% of 10,000 active; in the data active = inhibition above about 40%
# Full FLuc ctr: inhibits full-length luciferase, flagging false Mdm2/MdmX hits; 77% of 6,200 active; SaOS-2 full-length luciferase counterscreen, luminescence; inhibition, % at 8 µM; shares compounds with Mdm2 MdmX PPI;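 active = mean inhibition at 8 µM reaching about 37%, which flags the compound as non-specific, limit read from the data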;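 also: p53-null SaOS-2 cells with luciferase driven by a doxycycline-inducible promoter; compound on cells about two nights before reading with doxycycline added after day one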
# A number is an active result; 0 = inactive; - = no result shown.
SMILES,HIF-2a inh,ABHD5-PLIN5 inh,Peg3 prom inh,CF NFkB block,KKLEB tox,Mdm2 MdmX PPI,Mdm2 MdmX conf,Full FLuc ctr
CN1CCN(CCCN2c3ccccc3Sc3ccc(Cl)cc32)CC1,0,0,63,0,0,54,0,-
O=C(O)c1ccc(N=Nc2c(-c3ccccc3)[nH]oc2=O)cc1,0,0,0,0,0,0,-,-
CCNc1ccc(C(=O)OCC)cc1NC(=O)c1cccc(S(=O)(=O)N(C)c2ccccc2)c1,0,0,0,0,0,0,-,-
c1ccc(N2CCOCCOCCOCCOCCOCC2)cc1,0,0,0,0,0,0,-,-
COc1cc2c(-c3ccc4cc[nH]c4c3)c(-c3ccc(C#N)cc3)oc(=O)c2cc1OC,0,0,0,0,0,59,0,52
COc1cccc(C(N)c2nc(-c3csc4ccccc34)cs2)c1 (configuration not stated),0,0,0,0,0,-,-,-
Cc1ccc(NC(=O)CCc2c[nH]c3ccccc23)nc1,0,0,0,0,0,83,73,52
O=C(N/N=C/c1ccco1)c1cc(-c2ccccc2)nc2ccccc12,0,0,0,0,0,0,-,-
Cc1cc(C)nc(/N=C(\N)Nc2cccc(OCc3ccccc3)c2)n1,0,0,0,0,0,73,50,66
CCc1ccc(S(=O)(=O)/N=C2\C=C(Nc3ccc(C(=O)O)cc3)C(=O)c3ccccc32)cc1,0,0,0,90,0,80,52,0
CCN(CC(=O)NCc1cccs1)C(=O)c1ccc(S(=O)(=O)Nc2cccc(C)c2C)cc1,0,0,0,0,0,0,-,-
O=C(Oc1c(-c2ccccc2)c(=O)n2c3c(cccc13)CC2)c1ccc(Cl)cc1,0,0,0,0,0,0,-,-
O=C(Nc1ccc(N2CCCCC2)cc1)c1ccccn1,93,0,91,0,-77,81,84,0
COc1cccc(C(=O)N2c3cc(C)ccc3OCC2C(C)(C)C)c1 (configuration not stated),0,0,0,0,0,0,-,-
COc1ccc(OC)c(Nc2nc(NCCCN(C)C)nc(N)c2[N+](=O)[O-])c1,0,0,0,0,0,0,-,-
COc1ccccc1Nc1nc(NCCC(C)C)nc(N)c1[N+](=O)[O-],0,0,0,0,0,53,41,80
COc1cccc2c(N/N=C/c3ccc(O)c(O)c3)cc(C)nc12,0,0,0,0,0,0,-,-
Cc1ccccc1[C@]1(C)ON(c2ccccc2C(F)(F)F)C1=O,-,-,-,-,-,80,46,59
COc1cccc(/C=C2\SC(=S)N(CCCC(=O)N3CCCC3)C2=O)c1,0,0,0,0,0,84,46,0
O=C(CCCCCn1c(=S)[nH]c2cc3c(cc2c1=O)OCO3)NCCc1ccccc1,0,0,0,0,0,0,-,-
CCOc1ccc(-c2cc(C(=O)N/N=C(\C)c3cccnc3)c3ccccc3n2)c(OCC)c1,0,0,0,0,0,0,-,-
COc1ccccc1Nc1nc(NCCO)nc(N)c1[N+](=O)[O-],0,0,0,0,0,62,0,-
C[C@@]12C(=O)Nc3cc(Cl)ccc3C(=O)N1[C@H]1c3cc(Br)ccc3OC[C@@H]1[C@@H]2c1ccccc1,0,0,0,0,0,67,72,0
COc1ccc(/C=N/NC(=O)c2cccc(Br)c2)cc1Cn1cc(Cl)cn1,0,0,0,0,0,60,50,67
CCOC(=O)c1c(-c2ccccc2)oc2ccc(O)c(CN3CCN(C)CC3)c12,0,0,53.7,0,0,50.8,45.5,59.2
SMILES,HIF-2a inh,ABHD5-PLIN5 inh,Peg3 prom inh,CF NFkB block,KKLEB tox,Mdm2 MdmX PPI,Mdm2 MdmX conf,Full FLuc ctr
CCOC(=O)CSc1nc2cc(C(=O)NCc3ccco3)ccc2c(=O)n1-c1ccc(F)cc1,0,0,0,0,0,71,0,83
O=c1c2ccccc2nc(/C=C/c2cc(Br)ccc2O)n1CCCO,0,0,0,0,0,89,74,0
CCN(CC)CCNC(=O)c1cn(CC)c2ccc(S(=O)(=O)N3CCc4ccccc4C3)cc2c1=O,0,0,0,0,0,0,-,-
Cc1nnc(SCc2cc(=O)[nH]c(/N=C(\N)Nc3ccccc3)n2)s1,0,0,0,0,0,0,-,-
COc1cc(-n2c(=O)c3ccccc3n(CC(=O)c3ccc(F)cc3)c2=O)cc(OC)c1OC,0,0,0,0,0,0,-,-
Cc1cccnc1NC(=S)Nc1ncccc1C,0,0,0,0,0,0,-,-
O=c1c2c3c(sc2ncn1/N=C/c1ccc([N+](=O)[O-])o1)CCCC3,0,0,0,0,0,58,43,57
CC(=O)Nc1ccc(NS(=O)(=O)c2cc(-c3cnc(C4CC4)o3)ccc2C)cc1,0,0,0,0,0,0,-,-
COc1cc(C(=O)Nc2ccc3c(c2)N(C(=O)CCN(C)C)c2ccccc2CC3)cc(OC)c1OC,0,0,0,0,0,61,41,100
CC(=O)c1c(C)[nH]c(C(=O)Nc2cccc(S(=O)(=O)N3CCCCC3)c2)c1C,0,0,0,0,0,72,0,-
CC(C)N1CCc2c(sc(NC(=O)c3cc(-c4cccs4)nc4ccccc34)c2C(N)=O)C1,0,0,78,0,0,73,0,-
CCC/C(C#CCCN1C(=O)c2ccccc2C1=O)=C1/c2ccccc2C(=O)N1c1ccccc1,0,0,0,0,0,0,-,-
CCn1ncc(/C=N/N=C2\CCC3C4CCc5cc(O)ccc5C4CCC23C)c1C (configuration not stated),0,0,0,0,0,50.7,0,-
COc1ccc(NC(=O)c2ccccc2NC(=O)CSc2ccc(Cl)cc2)cc1,0,0,0,0,0,83.9,43.0,70.7
O=C(Cc1cccs1)Nc1nc2c(s1)CCCC2,0,0,0,0,0,56,47,90
COc1cc(Cl)ccc1NC(=S)N(CCCN1CCOCC1)Cc1cn(C)c2ccccc12,0,0,0,0,0,55,0,-
CCC(C)[C@@H](CN)NCC1(c2ccccc2)CC1 (some centres not stated),0,0,0,0,0,0,-,-
COC(=O)[C@@]12CCCCN1[C@H](c1ccc(-c3ccc(Cl)c(Cl)c3)c(OC)c1)[C@@H]1C(=O)N(C)C(=O)[C@@H]12,0,0,0,0,0,-,-,-
C=CCOc1c(Cl)cc(C(=S)N2CCCC2)cc1OCC,0,0,0,0,0,58,0,-
O=C(NCC1CCCO1)c1cc2c([nH]c3ccccc32)c(-c2cccc(Br)c2)n1 (configuration not stated),0,0,0,0,0,62,0,63
COc1ccccc1C(=O)NCCC(=O)N1CCN(S(=O)(=O)c2ccccc2C(F)(F)F)CC1,0,0,0,0,0,0,-,-
CCOc1cccc2sc(N(CCN(C)C)C(=O)CCS(=O)(=O)c3ccccc3)nc12,0,0,0,0,0,0,-,-
CCOC(=O)c1cc(-c2ccccc2)sc1NC(=O)COC(=O)c1cccc(S(N)(=O)=O)c1,0,0,87,0,0,74,0,-
